Measurements reported in PubChem BioAssay (NCATS).
Unmarked numbers belong to inactive results. Records with an inconclusive call do not appear. The source made the active and inactive calls. Unless noted, calls come from the whole dose curve; as a rule, active = well fitted curve in either direction with a large enough effect (not every such curve was filed as active); inconclusive = small, poorly fitted or top-dose-only effect, or another doubt; inactive = flat fitted curve, though single readings scatter.

Assays:
[1] = molecular target: Lysosomal acid glucosylceramidase (Homo sapiens) (UniProt P04062); assay: Glucocerebrosidase-p2 (AID 348; in the data active = potency below about 10 µM; note: potency is the fitted concentration of half-maximal effect); details: purified GBA, blue fluorogenic substrate, 40 min
In short: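 Compounds titrated from 0.6 nM upwards against 0.2 nM enzyme in pH 5.9 citric acid/KH2PO4, taurocholate, tween-20; blue fluorogenic substrate 80 uM, 40 min room temperature, stopped and read Ex 365/Em 440 for AC50.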

[2] = AP1 Signaling Pathway (AID 357); details: ME-180 AP-1-bla reporter, EGF-induced, beta-lactamase ratio, 5 h; at 7.69 µM (top of the series) unless noted; note: % is set by controls: 0 for no effect and ±100 for the full control effect
In short: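 ME-180 cells with beta-lactamase reporter under AP-1 response element, stimulated with EC50 EGF; compounds tested in titration series, 5 h at 37 °C. CCF4 substrate added 2.5 h at room temperature; 460/530 nm emission ratio gave %activity and AC50.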

[3] = molecular target: Cytochrome P450 1A2 (Homo sapiens) (UniProt P05177); assay: p450-cyp1a2 (AID 410; calls by dose curve; note: potency is the fitted concentration of half-maximal effect;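 for activity change, negative = inhibition: -100% = full effect of reference inhibitor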); details: recombinant CYP1A2, luciferin-ME demethylation, luminescence; series mostly up to 11.4 µM
In short: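 Human CYP1A2 (20nM) demethylated Luciferin-ME at its Km (100uM) in 100mM KPO4. After 10 min compound preincubation, NADPH regeneration ran the reaction 60 min at room temperature. Luciferin was read by luminescence, normalized to 57 uM furafylline.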

[4] = NFAT Signaling Pathway (AID 444); details: Jurkat NFAT-bla M1, carbachol, beta-lactamase ratio, 5 h; at 7.69 µM (top of the series) unless noted;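 note: carbachol stimulus at about its EC50 of 1 µM final; % is set by controls: 0 for no effect and ±100 for the full control effect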
In short: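 Jurkat cells with NFAT-driven β-lactamase reporter and co-expressed M1 receptor, stimulated with carbachol (final 1 uM, ~EC50), compound titration, 5 h at 37 °C. CCF4 loaded 1 h at RT; 460/530 nm ratio gave %activity and AC50.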

[5] = Stat Signaling Pathway (AID 446); details: ME-180 SIE beta-lactamase reporter, IL-6 stimulated, 5 h; at 7.69 µM (top of the series) unless noted;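 note: ME-180 cervical cancer cells given 40 pM IL-6 alongside compound; SIE-controlled beta-lactamase reporter measured as 460/530 nm FRET emission ratio; % is set by controls: 0 for no effect and ±100 for the full control effect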
In short: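 Reporter line: ME-180 cervical carcinoma, SIE-beta-lactamase. Treatment: compound with 40 pM IL-6, 5 hrs, 37 C, in low-serum OPTI-MEM with 10 mM HEPES pH 7.3. Detection: 460/530 nm fluorescence.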

[6] = molecular target: Glucocorticoid receptor (Homo sapiens) (UniProt P04150); assay: GR-GFP Redistribution (AID 450;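 active = compounds whose dose series gives a full or clear partial fitted curve of increased nuclear translocation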; note: potency is the fitted concentration of half-maximal effect); details: U2OS GR-GFP nuclear translocation, laser cytometry, 2 h
[7] = molecular target: Glucocorticoid receptor (Homo sapiens) (UniProt P04150); assay: GR-EFC Redistribution (AID 451; calls by dose curve; note: potency is the fitted concentration of half-maximal effect); details: CHO-K1 GR-EFC translocation, beta-gal luminescence, 2 h
In short: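 CHO-K1 cells expressing nuclear EA and GR-ED fragments of b-gal; compounds titrated up to 46 uM final, 2 h at 37 C. GR nuclear translocation read as complemented b-gal luminescence after 1 h RT detection.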

[8] = molecular target: Mitogen-activated protein kinase 10 (Mus musculus) (UniProt Q61831); assay: JNK3 AlphaScreen Assay (AID 530); details: JNK3 lysate, c-Jun phosphorylation; series mostly up to 11.4 µM;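 note: kinase came from lysate of stimulated human HepG2 cells; signal reports phosphorylation of biotinylated GST-cJun 1-79 at Ser73 with 10 µM ATP; % is set by controls: 0 for no effect and ±100 for the full control effect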
In short: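 qHTS format: compounds tested as titrations against IL-1beta/TNF-alpha-activated HepG2 lysate JNK3 with biotin-GST-cJun substrate and 10 uM ATP at room temperature. Loss of anti-phospho-cJun AlphaScreen signal indicates inhibition.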

[9] = molecular target: 3',5'-cyclic-AMP phosphodiesterase 4B (Homo sapiens) (UniProt Q07343); assay: qHTS Assay for Inhibitors of PDE-IV (AID 607; active = well fitted activation curve with a large enough effect in the main read-out, with a control signal flat, not every such curve was filed as active; note: % of control where 0% means no effect); details: HEK293 ACTOne CNG channel cells, membrane potential fluorescence; series mostly up to 22.9 µM
In short: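 Cell-based read-out of cAMP via a modified cyclic nucleotide-gated channel and membrane potential dye (535/590 nm) in HEK293 cells expressing PDE4 endogenously. Compounds tested up to 22.9 uM final; 100 uM RO 20-1724 reference.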

[10] = molecular target: Cytochrome P450 2C19 (Homo sapiens) (UniProt P33261); assay: qHTS Assay for Inhibitors and Substrates of Cytochrome P450 2C19 (AID 899; active = well fitted curve in the direction sought with a large enough effect; an effect the other way counts as inactive or inconclusive; note: nearly all actives have a fitted effect of over 60% in size; note: potency is the fitted concentration of half-maximal effect); details: recombinant CYP2C19, luciferin-H EGE luminescence; series mostly up to 11.4 µM
In short: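 Luminescent read-out of luciferin formed from Luciferin-H EGE (10uM, equal to KM). Enzyme 5nM in 50mM KPO4; compound added, 10 min at 37C, then NADPH regenerating system for 60 min at 37C. Full inhibition defined by 57uM ketoconazole.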

[11] = qHTS Assay for Identification of Small Molecule Agonists for Hypoxia Response Element Signaling Pathway (AID 914; active = well fitted activation curve with a large enough effect in the signal ratio, with a control signal flat, not every such curve was filed as active; the % refers to the signal ratio; note: % of control where 0% means no effect); details: ME-180 (cervical carcinoma) HRE-bla reporter, beta-lactamase ratio, CoCl2, 17 h; activation: active compounds read high
In short: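 qHTS titration; ME-180 HRE-bla cells; EC50 CoCl2 co-treatment, 17 h at 37 degrees Celsius; CCF4 dye, ex 405nm, em 460nm and 530nm; %Activity from ratio; AC50.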

[12] = molecular target: Cytochrome P450 2D6 (Homo sapiens) (UniProt P10635); assay: qHTS Assay for Inhibitors and Substrates of Cytochrome P450 2D6 (AID 891; active = well fitted curve in the direction sought with a large enough effect; an effect the other way counts as inactive or inconclusive; note: potency is the fitted concentration of half-maximal effect; nearly all actives have a fitted effect of over 60% in size); details: recombinant CYP2D6, luciferin-ME EGE luminescence; series mostly up to 11.4 µM
In short: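 Human CYP2D6 (5 nM) with 30 uM Luciferin-ME EGE (at Km) in 100 mM KPO4, compound preincubated 10 min, then NADPH regeneration system for 60 min at room temperature. Luciferin read by luminescence; normalized to 1.43 uM quinidine.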

[13] = molecular target: Cytochrome P450 2C9 (Homo sapiens) (UniProt P11712); assay: qHTS Assay for Inhibitors and Substrates of Cytochrome P450 2C9 (AID 883; active = well fitted curve in the direction sought with a large enough effect; an effect the other way counts as inactive or inconclusive; note: nearly all actives have a fitted effect of over 60% in size; note: potency is the fitted concentration of half-maximal effect); details: recombinant CYP2C9, luciferin-H luminescence, 60 min; series mostly up to 11.4 µM
In short: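 10nM CYP2C9 + 100uM Luciferin-H (=KM), 25mM KPO4; cpd 10 min 37C; NADPH regen, 60 min 37C; stop/detect with P450 Glo-Buffer 20 min; luminescence. Norm. to 57uM sulphaphenazole as full inhibition.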

[14] = molecular target: Cytochrome P450 3A4 (Homo sapiens) (UniProt P08684); assay: qHTS Assay for Activators of Cytochrome P450 3A4 (AID 885; active = well fitted curve in the direction sought with a large enough effect; an effect the other way counts as inactive or inconclusive; note: nearly all actives have a fitted effect of over 65% in size); details: recombinant CYP3A4, Luciferin-PPXE luminescence, 60 min; series mostly up to 11.4 µM
In short: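 Signal was normalized against complete inhibition by 57 uM ketoconazole. The reaction used 20nM CYP3A4 with 25uM Luciferin-PPXE, 10-min compound preincubation and a 60-min NADPH-supported step at RT.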

Glucocorticoid receptor (Homo sapiens), sequence (P04150 whole entry, looked up, the tested form may be a part): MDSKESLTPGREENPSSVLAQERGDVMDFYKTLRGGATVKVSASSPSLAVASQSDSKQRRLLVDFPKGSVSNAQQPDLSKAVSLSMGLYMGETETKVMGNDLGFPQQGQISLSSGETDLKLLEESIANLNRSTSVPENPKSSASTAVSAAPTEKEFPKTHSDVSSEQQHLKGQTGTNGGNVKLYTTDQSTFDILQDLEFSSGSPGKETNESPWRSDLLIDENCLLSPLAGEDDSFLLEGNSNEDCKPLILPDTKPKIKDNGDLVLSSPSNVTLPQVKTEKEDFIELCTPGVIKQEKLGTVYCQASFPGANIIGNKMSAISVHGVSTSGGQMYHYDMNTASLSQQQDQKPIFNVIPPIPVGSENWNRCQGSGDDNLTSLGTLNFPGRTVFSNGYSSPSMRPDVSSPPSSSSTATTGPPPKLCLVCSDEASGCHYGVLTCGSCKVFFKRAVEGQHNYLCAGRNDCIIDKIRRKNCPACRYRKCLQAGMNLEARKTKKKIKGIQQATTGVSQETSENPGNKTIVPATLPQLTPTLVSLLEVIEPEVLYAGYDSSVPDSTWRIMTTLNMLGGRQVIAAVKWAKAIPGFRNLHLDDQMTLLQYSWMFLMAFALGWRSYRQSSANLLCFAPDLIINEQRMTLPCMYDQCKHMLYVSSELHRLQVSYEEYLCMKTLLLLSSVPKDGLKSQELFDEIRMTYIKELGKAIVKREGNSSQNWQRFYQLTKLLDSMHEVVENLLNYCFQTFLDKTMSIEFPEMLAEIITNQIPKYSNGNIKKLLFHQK
Lysosomal acid glucosylceramidase (Homo sapiens), sequence (P04062 whole entry, looked up): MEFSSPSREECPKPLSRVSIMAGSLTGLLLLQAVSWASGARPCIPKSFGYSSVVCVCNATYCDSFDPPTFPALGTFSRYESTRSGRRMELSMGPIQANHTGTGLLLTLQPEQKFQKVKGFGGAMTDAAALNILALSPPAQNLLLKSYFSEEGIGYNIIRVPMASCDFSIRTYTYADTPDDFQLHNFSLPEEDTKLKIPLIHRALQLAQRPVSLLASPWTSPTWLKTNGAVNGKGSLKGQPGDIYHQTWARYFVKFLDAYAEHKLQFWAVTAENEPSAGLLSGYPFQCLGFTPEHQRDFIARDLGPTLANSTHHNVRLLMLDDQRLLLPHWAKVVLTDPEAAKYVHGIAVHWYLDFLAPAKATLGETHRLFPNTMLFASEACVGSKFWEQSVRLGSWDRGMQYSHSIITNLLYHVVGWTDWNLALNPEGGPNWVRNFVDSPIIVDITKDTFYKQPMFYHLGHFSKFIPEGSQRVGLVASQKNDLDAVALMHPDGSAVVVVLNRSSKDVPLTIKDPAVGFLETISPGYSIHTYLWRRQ
Cytochrome P450 2C19 (Homo sapiens), sequence (P33261 whole entry, looked up): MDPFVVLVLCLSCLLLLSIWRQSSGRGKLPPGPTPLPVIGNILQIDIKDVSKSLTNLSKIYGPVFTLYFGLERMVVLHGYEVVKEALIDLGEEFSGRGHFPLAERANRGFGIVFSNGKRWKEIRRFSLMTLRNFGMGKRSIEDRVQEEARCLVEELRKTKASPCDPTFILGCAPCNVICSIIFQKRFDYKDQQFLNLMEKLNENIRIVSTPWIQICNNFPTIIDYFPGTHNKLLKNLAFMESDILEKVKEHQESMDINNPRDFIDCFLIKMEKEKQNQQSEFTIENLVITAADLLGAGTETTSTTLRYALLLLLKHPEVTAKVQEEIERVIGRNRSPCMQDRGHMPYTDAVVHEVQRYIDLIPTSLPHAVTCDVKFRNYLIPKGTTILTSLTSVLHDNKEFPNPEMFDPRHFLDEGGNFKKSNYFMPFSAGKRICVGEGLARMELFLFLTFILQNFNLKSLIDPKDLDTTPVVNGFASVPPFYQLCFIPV
Cytochrome P450 1A2 (Homo sapiens), sequence (P05177 whole entry, looked up): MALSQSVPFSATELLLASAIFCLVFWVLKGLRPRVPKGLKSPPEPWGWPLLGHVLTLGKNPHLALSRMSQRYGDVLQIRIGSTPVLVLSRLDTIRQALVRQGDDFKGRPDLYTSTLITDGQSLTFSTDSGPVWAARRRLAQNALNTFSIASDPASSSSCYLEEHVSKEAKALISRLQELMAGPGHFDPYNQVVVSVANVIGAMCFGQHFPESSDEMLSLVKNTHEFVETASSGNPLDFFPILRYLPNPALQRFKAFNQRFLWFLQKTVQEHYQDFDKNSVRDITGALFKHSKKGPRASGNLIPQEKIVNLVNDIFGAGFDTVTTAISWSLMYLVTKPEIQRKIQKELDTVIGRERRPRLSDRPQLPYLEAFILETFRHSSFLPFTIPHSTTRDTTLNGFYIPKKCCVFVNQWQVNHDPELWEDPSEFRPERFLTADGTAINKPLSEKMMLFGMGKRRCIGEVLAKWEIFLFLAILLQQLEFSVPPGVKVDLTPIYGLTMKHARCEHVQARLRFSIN
3',5'-cyclic-AMP phosphodiesterase 4B (Homo sapiens), sequence (Q07343 whole entry, looked up): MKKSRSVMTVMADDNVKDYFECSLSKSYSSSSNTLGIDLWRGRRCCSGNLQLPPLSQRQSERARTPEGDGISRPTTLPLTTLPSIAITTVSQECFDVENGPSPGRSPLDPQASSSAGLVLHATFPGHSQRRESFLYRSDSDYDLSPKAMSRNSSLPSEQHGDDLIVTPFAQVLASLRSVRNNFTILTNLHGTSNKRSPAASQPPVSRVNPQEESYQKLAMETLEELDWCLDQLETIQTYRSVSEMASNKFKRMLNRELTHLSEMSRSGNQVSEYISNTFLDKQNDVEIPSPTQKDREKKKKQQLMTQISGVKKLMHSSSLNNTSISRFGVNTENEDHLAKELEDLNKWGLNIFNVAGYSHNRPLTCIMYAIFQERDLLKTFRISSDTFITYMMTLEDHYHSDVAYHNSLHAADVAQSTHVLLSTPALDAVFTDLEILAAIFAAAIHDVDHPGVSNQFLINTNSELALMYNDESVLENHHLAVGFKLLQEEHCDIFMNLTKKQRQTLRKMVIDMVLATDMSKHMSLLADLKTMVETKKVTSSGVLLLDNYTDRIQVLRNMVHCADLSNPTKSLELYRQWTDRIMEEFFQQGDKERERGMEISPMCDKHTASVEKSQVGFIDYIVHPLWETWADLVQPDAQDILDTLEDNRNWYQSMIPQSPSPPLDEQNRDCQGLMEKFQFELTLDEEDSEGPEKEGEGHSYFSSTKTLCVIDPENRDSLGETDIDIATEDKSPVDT
Cytochrome P450 2D6 (Homo sapiens), sequence (P10635 whole entry, looked up): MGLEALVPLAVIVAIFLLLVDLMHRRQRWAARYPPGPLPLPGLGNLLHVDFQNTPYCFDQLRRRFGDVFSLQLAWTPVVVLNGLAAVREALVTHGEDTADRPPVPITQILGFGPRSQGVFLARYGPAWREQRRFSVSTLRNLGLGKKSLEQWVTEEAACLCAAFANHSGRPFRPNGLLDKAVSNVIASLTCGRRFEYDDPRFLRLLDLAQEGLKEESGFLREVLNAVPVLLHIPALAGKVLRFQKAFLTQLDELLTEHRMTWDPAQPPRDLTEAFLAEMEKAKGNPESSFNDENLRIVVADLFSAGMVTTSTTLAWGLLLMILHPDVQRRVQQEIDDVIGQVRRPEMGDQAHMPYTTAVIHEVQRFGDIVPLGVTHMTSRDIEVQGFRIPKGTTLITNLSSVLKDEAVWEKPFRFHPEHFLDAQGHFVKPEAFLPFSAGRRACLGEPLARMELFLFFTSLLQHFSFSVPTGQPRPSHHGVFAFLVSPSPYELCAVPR
Cytochrome P450 2C9 (Homo sapiens), sequence (P11712 whole entry, looked up): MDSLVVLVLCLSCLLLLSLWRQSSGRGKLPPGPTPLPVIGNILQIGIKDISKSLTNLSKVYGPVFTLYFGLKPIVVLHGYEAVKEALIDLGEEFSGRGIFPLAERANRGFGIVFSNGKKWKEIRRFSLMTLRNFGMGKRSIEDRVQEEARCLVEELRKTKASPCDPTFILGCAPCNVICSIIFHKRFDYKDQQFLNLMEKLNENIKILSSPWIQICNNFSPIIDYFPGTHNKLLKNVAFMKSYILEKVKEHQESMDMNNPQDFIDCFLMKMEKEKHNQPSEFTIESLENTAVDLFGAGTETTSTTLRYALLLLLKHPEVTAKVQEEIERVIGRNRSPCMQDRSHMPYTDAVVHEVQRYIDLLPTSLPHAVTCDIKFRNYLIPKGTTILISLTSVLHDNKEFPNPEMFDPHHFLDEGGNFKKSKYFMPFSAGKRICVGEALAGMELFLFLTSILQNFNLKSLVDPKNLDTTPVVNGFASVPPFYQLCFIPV
Cytochrome P450 3A4 (Homo sapiens), sequence (P08684 whole entry, looked up): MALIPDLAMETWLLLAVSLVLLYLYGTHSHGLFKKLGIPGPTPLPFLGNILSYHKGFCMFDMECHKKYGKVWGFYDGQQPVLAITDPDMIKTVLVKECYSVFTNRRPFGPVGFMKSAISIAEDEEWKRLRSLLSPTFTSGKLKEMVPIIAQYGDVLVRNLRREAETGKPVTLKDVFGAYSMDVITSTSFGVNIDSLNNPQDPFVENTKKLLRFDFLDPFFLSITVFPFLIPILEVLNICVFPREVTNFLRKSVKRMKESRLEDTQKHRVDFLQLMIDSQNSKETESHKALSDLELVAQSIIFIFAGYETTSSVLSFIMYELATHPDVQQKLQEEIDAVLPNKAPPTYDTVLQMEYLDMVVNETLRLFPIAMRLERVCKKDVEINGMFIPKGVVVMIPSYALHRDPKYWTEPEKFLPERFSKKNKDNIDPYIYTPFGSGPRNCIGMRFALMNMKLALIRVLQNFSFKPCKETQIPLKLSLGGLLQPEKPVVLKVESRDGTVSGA

SMILES	Potency [1]	activity change, negative = inhibition [2]	Potency [3]	activity change, negative = inhibition [4]	activity, negative = inhibition [5]	Potency [6]	Potency [7]	Potency [8]	Potency [9]	Potency [10]	activity change, negative = inhibition [3]	activation [11]	Potency [12]	Potency [13]	Potency [14]
O=C(CC1(O)CCCCC1)OC1CCCC1	> 11.4 µM	8.55%	inactive	16.8%	4.14%	> 46 µM	> 9.22 µM	inactive	inactive	1.58 µM (active)	–	–	–	–	–
O=C(SCc1cccc2ccccc12)c1ccc(Cl)cc1	> 11.4 µM	9.24%	0.794 µM (active)	-5.94%	7%	> 46 µM	> 9.22 µM	inactive	inactive	1.58 µM (active)	–	–	–	–	–
CC(C)(Oc1ccc(-c2cccc3ccccc23)cc1)C(=O)O	–	–	–	–	–	–	–	–	–	inactive	–	–	–	–	–
O=[N+]([O-])c1cc(Cc2cc([N+](=O)[O-])c3cccnc3c2O)c(O)c2ncccc12	–	–	–	–	–	–	–	–	–	2.51 µM (active)	–	–	–	–	–
CN[C@@H]1NC(=O)c2ccccc2N1Cc1ccc(F)cc1	> 11.4 µM	4.91%	–	7.06%	4.09%	> 46 µM	> 9.22 µM	inactive	inactive	–	-7.6% [at 2.29 µM]	-6.12%	–	–	–
O=C(O)NCc1ccccc1 (tested in a mixture with another compound)	> 11.4 µM	4.23%	3.16 µM (active)	-18.9%	1.18%	> 46 µM	> 9.22 µM	inactive	–	–	–	1.79%	3.98 µM (active)	–	–
CC1(C)[C@@H]2CC[C@]1(CC(=O)O)[C@H](Cl)C2	> 11.4 µM	9.82%	inactive	2.95%	6.68%	> 46 µM	> 9.22 µM	inactive	inactive	–	–	2.22%	–	–	–
CCCCn1cnc2c(c(CC#N)nn2-c2ccccc2)c1=N	> 11.4 µM	-12%	1 µM (active)	-1.01%	-0.662%	> 46 µM	> 9.22 µM	inactive	–	–	–	16.2%	0.398 µM (active)	–	–
O=c1cnc2cnc(Oc3ccccc3)nc2n1CCc1ccccc1	> 11.4 µM	6.02%	3.16 µM (active)	-28.7%	-4.75%	> 9.22 µM	> 46 µM	inactive	–	6.31 µM (active)	–	–	–	3.16 µM (active)	–
O=C(O)c1ccc(CNCc2ccccc2)cc1	> 11.4 µM	-3.63%	inactive	-2.06%	15.5%	> 46 µM	> 9.22 µM	inactive	–	–	–	4.76%	–	–	–
O=C(O)[C@@H]1[C@@H](C(=O)Nc2ncccn2)[C@@H]2C=C[C@@H]1O2	> 11.4 µM	-0.979%	–	0.85%	9.29%	> 46 µM	> 9.22 µM	inactive	inactive	–	-13.2% [at 2.29 µM]	18.9%	–	–	–
C[C@@H]1NCC[C@H](CC(=O)O)[C@H]1CC(=O)O	> 11.4 µM	8.61%	inactive	-12%	8.09%	> 46 µM	> 9.22 µM	inactive	inactive	–	–	3.32%	–	–	–
Cc1nc2cnc(N3CCOCC3)nc2n(Cc2cccs2)c1=O	> 11.4 µM	-18.4%	2 µM (active)	-3.19%	-5.33%	> 9.22 µM	> 46 µM	inactive	–	–	–	–	–	–	inactive
CC(C)N(CC(=O)O)CC(=O)O	> 11.4 µM	11.5%	inactive	4.66%	10.4%	> 46 µM	> 9.22 µM	–	inactive	–	–	–	–	–	–
O=C(N/N=C\c1ccc2c(c1)CCC2)c1ccccc1O	> 11.4 µM	-5.97%	2 µM (active)	20.6%	-2.26%	> 46 µM	> 9.22 µM	inactive	–	–	–	–	–	inactive	–
O=C(O)c1cccc2cccc(-c3cccc4cccc(C(=O)O)c34)c12	> 11.4 µM	4.88%	–	10.7%	6.14%	> 46 µM	> 9.22 µM	–	inactive	–	-12.3% [at 2.29 µM]	–	–	–	–
O=C(O)c1cccc(CN2CCCCC2)c1	> 11.4 µM	9.32%	inactive	-15.5%	3.88%	> 46 µM	> 9.22 µM	–	inactive	–	–	–	–	–	–
OCCCNCc1ccccn1	> 11.4 µM	-3.7%	–	5.11%	5.98%	> 46 µM	> 9.22 µM	inactive	inactive	–	-20% [at 2.29 µM]	12.2%	–	–	–
